# Shown are actives, neighbours in structure and some others; about 3.8% of the full set was active somewhere.
# HepG2 tox: kills HepG2 cells in TGF-b inhibitor counter-screen. AID 588856. 410,000 tested, 0.76% active. Potency, µM (series often up to 46.1 µM), without a hit: at the highest dose activity change, negative = cytotoxicity, actives largely listed as cytotoxic. HepG2 CAGA-GFP viability, ATP luminescence, 18 h
#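 HepG2 CAGA-GFP cells (1000/well, DMEM with 1% FBS) received compound, then TGF-beta at 500 pg/mL final, and were incubated 18 hours at 37 degrees C. Viability was read by CellTiter-Glo luminescence. Media-only wells were set as complete cell-killing and DMSO as no toxicity.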
# ATXN2 expr inh: ATXN2 expression inhibition; HEK-293 ATXN2-luciferase reporter, luminescence, 24 h; Potency, µM (doses to about 57 µM), for the others: top-dose activity change, negative = inhibition, actives largely listed as inhibitors; 360,000 tested, 0.72% active; AID 1745845; further: on the % scale 0 is the no-effect control and ±100 the full control effect; nearly all actives have a fitted effect of over 55% in size
#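 ATXN2-luciferase reporter cells (luciferase flanked by upstream and downstream ATXN2 gene portions) were treated 24 h at 37 °C with compounds at up to 57 uM. SteadyGlo luminescence gave expression; GF-AFC fluorescence gave viability.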
# ATXN viability: cell viability loss in ATXN counter-screen | 400,000 tested, 0.49% active | AID 651635 | S2 cells (HEK-293 line with an ATXN2-luciferase reporter) viability, CellTiter-Fluor protease fluorescence, 24 h | Potency, µM (top dose mostly 56.7 µM), hits mostly cytotoxic; further: nearly all actives have a fitted effect of over 40% in size
# HT1080 IDH1KD tx: HT-1080 IDH1 knockdown cell toxicity (counter line). Potency, µM (series often up to 46.1 µM), without a hit: at the top dose activity, negative = toxicity, usual class: cytotoxic. AID 686971. 360,000 tested, 2% active. HT-1080 IDH1 knockdown viability, ATP luminescence, 48 h;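 further: 0% = DMSO wells and -100% = cell-free medium wells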
#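 IDH1KD HT-1080 cells, 750/well, RPMI + 5% FBS; compound pinned after 2 h settling; 48 h, 37 °C; CellTiter-Glo luminescence; % activity normalised to DMSO and no-cell wells; curves fitted, classed by r2 and efficacy.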
# TGFb SMAD3 inh: TGF-b pathway inhibition | HepG2 CAGA-GFP TGF-b/SMAD3 reporter, GFP fluorescence, 18 h; TGF-beta stimulated, 500 pg/mL final | Potency, µM (titrated, usually from 46.1 µM), without a hit: at the highest dose activity, negative = inhibition, actives largely listed as inhibitors | 410,000 tested, 1.2% active; further: on the % scale 0 is the no-effect control and ±100 the full control effect; nearly all actives have a fitted effect of over 65% in size
#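 HEPG2 CAGA-GFP, 1000 cells/well; 2 h settle, 37 C; cpd via pin tool; TGF-b 500 pg/mL final; 18 h, 37 C; GFP imaging ex488/em500-530; %Activity normalised to -TGF-b and +DMSO controls; CRC fit, curve class.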
# HT1080NT lethal: kills 2HG-producing HT-1080-NT fibrosarcoma cells | HT-1080-NT fibrosarcoma viability, CellTiter-Glo ATP luminescence, 48 h | Potency, µM (highest dose often 46.1 µM), for the others: at the highest dose activity, negative = less viability, usual class: cytotoxic | 360,000 tested, 1.6% active;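 further: NT is the 2HG producing partner of a matched IDH1 knockdown line; 0% = DMSO-treated cells and -100% = media-only wells without cells; nearly all actives have a fitted effect of over 55% in size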
#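 750 cells/well, RPMI + 5% FBS; 2 h settle, compound pin-transfer, 48 h at 37 degrees C. CellTiter-Glo 10 min RT, luminescence. Normalized to DMSO and media-only wells.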
# Starred values were filed as active, the others as inactive; i = inactive; ? = inconclusive; / = not tested or not shown; [ ] = dose if it differs, or a comment. The call rests on the fitted dose curve; in most records, active means well fitted curve in the direction sought with a large enough effect; inconclusive means small, poorly fitted or top-dose-only effect, or another doubt; inactive means no such curve, though single readings can be large; an effect the other way counts as inactive or inconclusive. Potency means the concentration at half of the fitted maximal effect.
SMILES,HepG2 tox,ATXN2 expr inh,ATXN viability,HT1080 IDH1KD tx,TGFb SMAD3 inh,HT1080NT lethal
CCOc1ccc(-c2c(C)nn3c(C)c(C(=O)NC(C)c4ccccc4)cnc23)cc1OCC (configuration not stated),-17%,-22%,i,/,-10%,/
Cc1c(C(=O)NCC2COCCO2)cnn1-c1ncc2c(n1)-c1ccccc1CC2 (configuration not stated),/,/,i,/,/,/
CC(NC(=O)CCn1c(=O)c2cccn2c2ccc(F)cc21)c1ccccc1 (configuration not stated),-6%,/,/,/,0%,/
CCNC(=O)NC(=O)COC(=O)c1ccccc1SCC(=O)NC(=O)NCC,-81%,-9%,i,29µM*,-9%,-7%
CC1=C(C(=O)Nc2ccccc2)C(c2ccc(O)cc2)n2nc(-c3ccc(Cl)cc3)nc2N1 (configuration not stated),-77%,0%,28µM*,/,?,/
CC(C)N(C(=O)COC(=O)c1ccccc1C(=O)c1ccc(Cl)c([N+](=O)[O-])c1)C(C)C,-3%,?,i,21µM*,3%,18µM*
CCCCN(CC)CCCNC(=S)Nc1ccc2nc(N3CCN(C)CC3)cc(C)c2c1,-19%,-30%,?,?,-1%,18µM*
Cc1cc(/C=N/n2cnnc2)c(C)n1-c1ccc(Cl)cc1,0%,-1%,i,-4%,13%,-7%
Cc1cc(C(=O)Nn2c(-c3ccc(Br)cc3)nc3ccccc3c2=O)ccc1[N+](=O)[O-],-31%,0%,i,?,13µM*,33µM*
CCOc1ccc(Br)cc1/C(C)=N\NC1=NCCN1,-18%,-37%,i,?,-7%,21µM*
Cn1c(SCc2ccccc2)nnc1C1CCCN(Cc2cccc3ncccc23)C1 (configuration not stated),/,/,i,/,/,/
COc1ccccc1-c1cc(C(F)(F)F)nc(S(C)(=O)=O)n1,-116%,?,32µM*,18µM*,?,?
NC(c1csc(Nc2nccc(C(F)(F)F)n2)n1)C1CCCCC1 (configuration not stated),-96%,?,i,21µM*,?,21µM*
COc1ccc2c(c1)CC/C(=C/c1cc(OC)c(OC)c(OC)c1)C2=O,0.14µM*,?,i,-7%,-5%,16%
C[C@@H](NCCCn1cnc2c(OCc3ccccc3)ncnc21)c1cccc2ccccc12,14µM*,?,?,?,?,-29%
Cc1ccc(S(=O)(=O)N[C@@H](Cc2ccccc2)C(=O)CCl)cc1,-94%,?,32µM*,16µM*,?,?
Cc1cccc(N2CCN(C(=O)c3[nH]c(C(F)(F)F)nc3-c3ccccc3)CC2)c1C,-6%,6%,i,0.58µM*,?,?
CCCCC(=O)NC(c1ccccc1OC)c1ccc2cccnc2c1O (configuration not stated),-8%,4µM*,i,2.6µM*,?,?
COCCOC(=O)C1=C(C)NC2=C(C(=O)CC(c3ccccc3OC)C2)C1c1cccc(O)c1 (configuration not stated),/,85%,/,/,/,/
Cc1ccc(-c2noc(-c3ccc(N4CCN(C)CC4)c([N+](=O)[O-])c3)n2)cc1,-24%,18%,i,/,-28%,/
C[C@H](CCC(=O)O)[C@H]1CC[C@H]2[C@@H]3[C@H](O)C[C@@H]4C[C@H](O)CC[C@]4(C)[C@@H]3CC[C@]12C,/,7%,/,/,/,/
COc1ccc(C(N)c2csc(Nc3cc(Oc4ccccc4)ncn3)n2)cc1 (configuration not stated),-96%,?,?,?,?,?
COc1ccc(C2CC(O)(c3ccccc3)Oc3c(C)ccc(C(C)C)c32)cc1 (configuration not stated),-33%,/,/,/,16µM*,/
CC(C)(C)C(=O)N1CCN(c2ccc(NC(=O)c3ccco3)cc2)CC1,10%,26%,i,20%,18%,18%
O=C(CSc1nc2ccsc2c(=O)n1Cc1ccccc1Cl)NCc1ccc(Cl)cc1,-12%,15%,i,/,25%,/
SMILES,HepG2 tox,ATXN2 expr inh,ATXN viability,HT1080 IDH1KD tx,TGFb SMAD3 inh,HT1080NT lethal
COCCNc1nc(NCc2ccc(NC(C)=O)cc2)c2sc(-c3ccccc3)cc2n1,-105%,22µM*,/,?,?,9.2µM*
O=C(c1cc([N+](=O)[O-])ccc1N1CCOCC1)N1CCOCC1,5%,-2%,i,3%,-2%,1%
CCCCc1ccc(NC(=S)NCc2ccc(OC)cc2)cc1,-40%,/,i,?,10µM*,-14%
COc1cc(NC(=O)Cn2c(=O)n(CC3CCC(C(=O)NCCc4ccccc4)CC3)c(=O)c3ccccc32)cc(OC)c1 (configuration not stated),-9%,8%,i,/,0%,/
O=C1[C@H]2[C@H](C=CC[C@H]2C(=O)N2CCN(c3ccccc3)CC2)CCN1Cc1ccccc1,-9%,0%,i,0%,-11%,-3%
COc1cccc(N2CCN(C(=O)c3ccc4c(Cl)c5c(nc4c3)CCCC5)CC2)c1,-48%,11%,?,/,11µM*,/
CCOc1ccccc1CN1CCCC(c2nc(C)ncc2-c2ccc(F)cc2)C1 (configuration not stated),/,/,i,/,/,/
Cc1ccccc1-c1ccc(CN2CCc3nnc(C(NS(C)(=O)=O)C(C)C)n3CC2)cc1 (configuration not stated),/,/,i,/,/,/
COCCNC(=S)N/N=C(\C)c1ccccc1O,-95%,9%,i,9%,5.6µM*,10%
CCCCNC(=O)C1(C)CCN1C(=O)c1cc(-c2cccs2)oc1C (configuration not stated),-54%,-24%,i,23µM*,?,?
CN1C(=O)C2C3c4ccccc4C(c4ccccc43)[C@@H]2C1=O (some centres not stated),-1%,0%,i,6%,0%,9%

# From PubChem BioAssay
